Compound activity (PubChem)
In the library only some 4.6% were active in any assay of this set; here they are far more common.
TRHR PAM = TRH receptor (human) allosteric enhancement; enhancement, % at 2 µM; TRHR cells, fluo-8 calcium fluorescence, EC20 TRH enhancement; actives 0.66% (n = 360,000); P34981; in the data active = enhancement above about 30%
Target sequence (P34981 whole entry, looked up): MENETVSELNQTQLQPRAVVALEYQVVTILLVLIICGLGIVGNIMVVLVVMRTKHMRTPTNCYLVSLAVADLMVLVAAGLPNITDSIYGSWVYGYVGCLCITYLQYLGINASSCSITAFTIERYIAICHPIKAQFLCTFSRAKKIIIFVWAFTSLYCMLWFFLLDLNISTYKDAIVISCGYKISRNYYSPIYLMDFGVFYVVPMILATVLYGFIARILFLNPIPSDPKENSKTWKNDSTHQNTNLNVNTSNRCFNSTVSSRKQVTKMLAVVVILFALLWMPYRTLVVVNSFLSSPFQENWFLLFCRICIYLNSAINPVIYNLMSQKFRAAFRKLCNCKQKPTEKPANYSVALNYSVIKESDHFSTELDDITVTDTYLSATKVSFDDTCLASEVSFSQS
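TRHR-expressing cells loaded with fluo-8 calcium dye were read kinetically (ex 480/em 530) during compound addition, then stimulated with an EC20 of TRH (10 nM final). Enhancement of the Gq-mediated intracellular calcium response was scored.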
TRHR ag = TRH receptor (human) agonism | P34981 | TRHR cells, calcium flux fluo-8, FDSS agonist mode | activation, % at 2 µM | actives 0.18% (n = 360,000) | AID 493084
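Agonist-mode FDSS calcium read (Ex 480/Em 530, 1 s cycles) in 1536-well TRHR cells with fluo-8 dye, after 10-cycle baseline and 23 nL compound addition; TRH at EC20 (10 nM final) added afterwards for the enhancer phase.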
D1 PAM = human D1 dopamine receptor positive modulation; HEK293 TREx D1 cells, calcium flux, dopamine EC20 potentiation; actives 0.036% (n = 360,000); potentiation, % at 10 µM; in the data active = potentiation above about 30%
D1 agonist = activates the human D1 dopamine receptor; HEK293 T-REx D1 cells, calcium flux, agonist mode; activation, % at 2 µM; P21728; actives 1% (n = 360,000)
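Inducible HEK293 T-REx D1 cells, force-coupled to calcium signalling, were plated at 4000 cells/well with tetracycline and held overnight at 30 C. After no-wash calcium dye loading, compound-evoked calcium rise over 180 s flagged agonists.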
D1 antag = antagonists of human D1 dopamine receptor | P21728 | HEK293 TREx D1 cells, calcium flux, dopamine EC80; stronger effect = lower value | activity change, negative = inhibition, % at 10 µM | actives 3.2% (n = 360,000) | AID 504652; in the data active = activity change below about -30%
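Allosteric or orthosteric antagonism assessed as attenuation of the calcium response to EC80 dopamine, added 180 s after compound, in induced HEK293 Trex D1 cells loaded with no-wash calcium dye.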
A number is an active result; - = inactive; . = no result shown; ! = not confirmed by another sample. Rule as the data show it, unless noted: active = activation above about 30%; inactive = the rest.

SMILES	TRHR PAM	TRHR ag	D1 PAM	D1 agonist	D1 antag
CCOC(=O)CCCCC(=O)c1[nH]c(=O)[nH]c1CSc1nnc2c3cc(Br)ccc3n(C)c2n1	-	-	-	-	-33
CCOC(=O)c1c(C)oc2nc(C)nc(NCCCN3CCN(c4cccc(C)c4)C(C)C3)c12 (centres undefined)	38	-	-	-	-
Cc1ccccc1Cc1ccc(Cl)nn1	-	-	-	-	-44
CCOC(=O)C1CCCCN1S(=O)(=O)c1csc(C(N)=O)c1 (centres undefined)	-	-	-	-	-
COc1ccc(C)cc1N(CC(=O)NCCSCc1ccco1)S(=O)(=O)c1ccc(C)cc1	33	-	-	-	-
S=C(Nc1ccc(Br)cc1)NC1CCCC1	-	-	-	-	-50.4
Cc1cccc(-c2nc3ccccc3n3c(-c4ccccc4)c4c(=O)n(C)c(=O)n(C)c4c23)c1	-	-	-	-	-
COc1cccc(NC(=O)Cc2ccccc2)c1	-	-	-	-	-
Cc1ccc(C)c(NC(=O)c2ccc(CN3CC(=O)N4CCCCC4C3=O)cc2)c1 (centres undefined)	-	-	-	-	-
O=S(=O)(c1ccc(F)cc1)N1CCN(C(=S)NCc2ccccc2)CC1	-	-	-	-	-31.4
Cc1c(C#N)c(N)nc2c3c(sc12)NC(=O)CC3c1ccc(F)cc1 (centres undefined)	-	-	-	-	-31
CCSC1=N/C(=C\c2ccccc2)C(=O)N1c1ccc(OC)cc1	-	-	-	-	-
CCn1c(CNC(=O)Cc2ccc(OC)cc2)nnc1SCC(=O)NC1CCCCC1	-	-	-	-	-39
Cn1nc(C(F)(F)F)c2cc(NC(=O)OCc3ccc(F)cc3)sc21	-	-	-	-	-
COc1cccc(Oc2ccc(S(=O)(=O)N3CCCC3)cc2[N+](=O)[O-])c1	31.8	-	-	-	-
CCOC(=O)c1sc2nc(CSc3ccccc3)nc(N3CCC(C(N)=O)CC3)c2c1C	-	-	-	-	-
CCOCC(=O)Nc1cc(C(=O)OC)ccc1C(=O)OC	-	-	-	-	-
COc1ccc(OC)c(CNC(=O)c2ccc(Sc3ccc(C)cc3)c(N)c2)c1	-	-	-	-	-
CCc1nnc(SCC(=O)Nc2cccc(C(F)(F)F)c2)c2cc3oc(C)cc3n12	-	-	-	-	-
CN(CCCNC(=O)Cn1ncc2c([nH]c3ccccc32)c1=O)Cc1ccccc1	-	-	-	-	-
CCOC(=O)c1cc2c(=O)n3ccccc3nc2n(CC2CCCO2)c1=NC(=O)c1ccc(OC)cc1OC (centres undefined)	-	-	-	-	-
COc1cccc(-n2c(-c3ccco3)nc3c(cnn3-c3ccccc3C)c2=O)c1	-	-	-	-	-
CCOc1ccc(CSC(=N)N)cc1	-	-	-	-	-
O=c1c(O)c(-c2cccs2)oc2ccccc12	-	107	-	252	-
COc1ccc(C2=NO[C@@H]3C(=O)N(C4CCCCC4)C(=O)[C@H]23)cc1OC	-	-	-	-	-35
SMILES	TRHR PAM	TRHR ag	D1 PAM	D1 agonist	D1 antag
COC(=O)c1sc(NC(=O)C2CCCO2)c(C(=O)OC)c1C (centres undefined)	32	-	-	-	-
Oc1c(C=C2N=c3ccccc3=N2)sc(=S)n1C1CCCC1	-	-	-	-	-71
CCOc1cccc(CNC(=O)c2ccc(N3CCCC3)c(NC(=O)NCc3ccc(F)cc3)c2)c1	-	-	-	-	-34.5
CCC(=O)N1c2ccc(S(=O)(=O)CCC(=O)NCc3cccc(OC)c3)cc2CC1C (centres undefined)	-	-	-	-	-
COc1cccc(CNC(=O)Cn2c(SCC(=O)Nc3ccc(C)c(C)c3)nc3ccccc32)c1	-	-	-	-	-
CCN(CC)CCCNC(=O)c1cc(-c2ccc(OC)c(OC)c2)on1	-	-	-	-	-
O=C(c1ccco1)N1CCN(c2nc(-c3ccc(F)cc3)cs2)CC1	-	-	-	-	-42
CCc1ccccc1OCC(=O)Nc1cccc(S(=O)(=O)N2CCCC2)c1	-	-	-	-	-30.0
N#C/C(=C\c1cccs1)Sc1nc2ccccc2s1	-	-	-	-	-35
COc1ccc(CNc2nc(-c3ccc(OC)c(OC)c3)cc(C(F)(F)F)n2)cc1	-	-	-	-	-
CN(C)S(=O)(=O)c1cccc(NC(=O)COC(=O)CCC(=O)c2cccs2)c1	-	-	-	-	-34
CCN(c1ccccc1)S(=O)(=O)c1ccc(Cl)c(C(=O)OCC(=O)NC(=O)C(C)C)c1	-	-	-	-	-34
COc1ccc(N2CCN(C(CNC(=O)C(=O)NCCCN(C)C)c3cccnc3)CC2)cc1 (centres undefined)	-	-	-	-	-35.1
CCc1nn2c(=O)cc(COC(=O)c3cccs3)nc2s1	-	-	-	-	-
Cc1nn(-c2ccccc2)c(OC(=O)C(C)(C)C)c1Sc1ccccc1	-	-	-	-	-
CCc1ccc(NC(=O)Cn2ccn(-c3ccc(OC)cc3)c(=O)c2=O)cc1	-	-	-	-	-
Cc1ccc(Nc2ncnc3c2cnn3-c2ccc(C)cc2)cc1	-	-	-	-	-
CC(=O)c1ccc(N2CCN(c3nc4ccccc4c4nc(-c5cccc(C)c5)nn34)CC2)cc1	-	-	-	-	-
CCCNc1ncnc2onc(C)c12	-	-	-	-	-
Cc1ccc(NC(=O)c2ccc(-c3cccc(Cl)c3C)o2)cc1	36	-	-	-	-
COc1ccccc1CN1CCCC(C(=O)N2CCCCC2)C1 (centres undefined)	39	-	-	-	-
CCN(CCO)Cc1csc2ccccc12	-	-	-	-	-38.1
CSc1cccc(CN2CCC(CCC(=O)NC3CC3)CC2)c1	-	-	-	-	-49
COc1ccc(Cc2c(C)nn(-c3nc(C)c(C(=O)Nc4ccc(C)cc4C)s3)c2C)cc1	-	-	-	-	-
CCCCNC(=O)Cn1cnc2sc(C)c(S(=O)(=O)N3CCN(c4ncccn4)CC3)c2c1=O	-	-	-	-	-
CCc1ccccc1NC(=O)CN1CCCN(Cc2cc(C)ccc2C)S1(=O)=O	-	-	-	33	-
Cc1cc(C)nc(NC(=O)/C=C/c2cccs2)c1	-	-	-	-	-
